# Measured values reported in PubChem BioAssay (NCATS).
# Where “and” joins values, the source holds several entries; their conditions need not be identical. Equal values may be shown once. Inconclusive results are not listed. Where a call stands in place of a potency, no number is given. Calls of active or inactive are those of the source. Unless noted, the call rests on the fitted dose curve.
# What was measured:
# [1] = molecular target: Peroxisome proliferator-activated receptor gamma (Homo sapiens) (UniProt P37231); experiment: qHTS assay for small molecule agonists of peroxisome proliferator-activated receptor gamma signaling (AID 588536; active means well fitted curve in the direction sought with a large enough effect in the signal ratio, with a control signal flat, not every such curve was filed as active; the % refers to the signal ratio)
# Procedure, shortened: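 Using GeneBLAzer HEK293 cells, response was quantified by CCF4 fluorescence and normalized between basal DMSO (0%) and rosiglitazone 2 uM (100%); curves yielded half-maximal stimulation concentration and efficacy.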
# [2] = molecular target: Peroxisome proliferator-activated receptor gamma (Homo sapiens) (UniProt P37231); experiment: qHTS assay for small molecule antagonists of peroxisome proliferator-activated receptor gamma signaling (AID 588537; active means well fitted inhibition curve with a large enough effect in the signal ratio, with a control signal flat, not every such curve was filed as active; the % refers to the signal ratio;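 further: reporter cells co-stimulated with 50 nM rosiglitazone agonist during compound treatment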)
# Procedure, shortened: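 Cell-based beta-lactamase assay; GW9662 served as the antagonist control. Stimulation used rosiglitazone, final 50 nM, 16 h, 37 C.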
# [3] = molecular target: Vitamin D3 receptor (Homo sapiens) (UniProt P11473); experiment: qHTS assay for small molecule antagonists of vitamin D receptor signaling (AID 588541);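 further: receptor activated by calcitriol during compound treatment; series mostly up to about 77 µM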
# Procedure, shortened: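 Antagonist-mode beta-lactamase reporter assay: HEK293T VDR-UAS-bla cells were exposed to titrated compound alongside 1-alpha,25-dihydroxyvitamin D3 at 3 nM final for 16 h. Values were normalized to the 50 nM agonist control and DMSO basal, with IC50 and efficacy from Hill equation fits.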
# [4] = molecular target: Vitamin D3 receptor (Homo sapiens) (UniProt P11473); experiment: qHTS assay for small molecule agonists of vitamin D receptor signaling (AID 588543)
# Procedure, shortened: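 Reporter cells (HEK293T, VDR-UAS-bla) were seeded in medium with 2% charcoal-stripped serum and incubated 5 h, then compounds in concentration series were added for 16 h at 37 °C. Stimulation was scaled between DMSO basal and 50 nM 1α,25-dihydroxyvitamin D3.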
# [5] = qHTS assay for small molecule agonists of retinoid X receptor alpha signaling (AID 588544); conditions: HEK293T RXRa-UAS-bla, beta-lactamase reporter, 18 h; 530 nm emission
# [6] = molecular target: Retinoic acid receptor RXR-alpha (Homo sapiens) (UniProt P19793); experiment: as above
# [7] = qHTS assay for small molecule antagonists of retinoid X receptor alpha signaling (AID 588546; active means well fitted inhibition curve with a large enough effect in the signal ratio, with a control signal flat, not every such curve was filed as active; the % refers to the signal ratio;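 further: cells stimulated with 9-cis-retinoic acid as agonist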); conditions: HEK293T RXRa-UAS-bla, beta-lactamase ratio, antagonist mode; measured here: W530 green channel, cytotoxicity proxy
# Procedure, shortened: (§1)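 Beta-lactamase reporter inhibition, read as CCF4 fluorescence ratio (ex 405, em 460/530 nm) after 2 h at RT. HEK293T UAS-bla cells, 2500/well, were stimulated with 9-cis-RA at 500 or 100 nM final alongside test compound for 18 h at 37 C.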
# [8] = molecular target: Retinoic acid receptor RXR-alpha (Homo sapiens) (UniProt P19793); experiment: as above; conditions: HEK293T RXRa-UAS-bla, beta-lactamase ratio, antagonist mode
# Procedure, shortened: as §1
# [9] = molecular target: Thyroid hormone receptor beta (Homo sapiens) (UniProt P10828); experiment: qHTS assay for small molecule antagonists of thyroid hormone receptor beta signaling (AID 588547; active means well fitted inhibition curve with a large enough effect in the signal ratio, with a control signal flat, not every such curve was filed as active; the % refers to the signal ratio;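 further: cells stimulated with 0.4 nM T3 agonist during compound exposure; series mostly up to about 77 µM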); conditions: TR-UAS-bla HEK293, beta-lactamase ratio, antagonist mode, 18 h
# Procedure, shortened: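 Inhibition of T3-driven (0.4nM final) beta-lactamase reporter activity was measured over 0.59 nM to 92 uM compound after 18 h at 37 C. The cells were GripTite HEK293 TR-UAS-bla in charcoal/dextran-stripped serum, with CCF4 ratio read-out and IC50 from Hill fits.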
# [10] = molecular target: Voltage-gated inwardly rectifying potassium channel KCNH2 (Homo sapiens) (UniProt Q12809); experiment: qHTS Assay for Small Molecule Inhibitors of the Human hERG Channel Activity (AID 588834; active means well fitted inhibition curve with a large enough effect;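 further: top concentration of the series differs between compounds; lower thallium flux fluorescence means stronger hERG block; nearly all actives have a fitted effect of over 50% in size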)
# Procedure, shortened: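 Step 1: BacMam hERG transduction of U2OS, 4 hrs RT. Step 2: overnight 37 °C, plate 2000 cells/well, 4 hr. Step 3: FluxOR load, compound 10 min, stimulate, read fluorescence.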
# [11] = qHTS assay for small molecule agonists of the antioxidant response element (ARE) signaling pathway (AID 651741; active means well fitted activation curve with a large enough effect in the signal ratio; the % refers to the signal ratio; further: potency means the concentration at half of the fitted maximal effect)
# Procedure, shortened: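 Agonist activity is measured as ARE-driven beta-lactamase expression in a stable HepG2 reporter line, using 16 h compound treatment at 37 C and a FRET substrate fluorescence readout after 2 h.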
# [12] = qHTS assay for small molecule activators of the p53 signaling pathway (AID 651743; active means well fitted activation curve with a large enough effect in the signal ratio, not every such curve was filed as active; the % refers to the signal ratio; further: series mostly up to about 92 µM); conditions: HCT-116 p53RE-bla, beta-lactamase FRET ratio, 16 h; stronger effect = higher value
# Procedure, shortened: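 A beta-lactamase reporter under p53 response element control, stably carried by HCT-116 cells, reported pathway activation. Test compounds were applied for 16 hours at 37 C, and fluorescence was measured 2 hours after adding the B/G FRET substrate.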
# [13] = qHTS assay for small molecule activators of the nuclear factor-kappa B (NF-kB) signaling pathway (AID 651749; active means well fitted activation curve with a large enough effect in the signal ratio; the % refers to the signal ratio; further: series mostly up to about 77 µM); conditions: NF-kB-bla ME-180 cells, beta-lactamase FRET ratio, 16 h; stronger effect = higher value
# Procedure, shortened: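 FRET-based beta-lactamase detection in ME-180 cells reports NF-kB response-element-driven transcription following overnight (16 hr) compound treatment.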
# [14] = qHTS assay for small molecule disruptors of the mitochondrial membrane potential - 1 hr assay (AID 651754); further: nearly all actives have a fitted effect of over 35% in size
# Procedure, shortened: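 In this qHTS format, a 1 hr compound treatment of HepG2 cells precedes Mito-MPS staining, and membrane potential is judged from aggregate (red) against monomer (green) fluorescence intensity.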
# [15] = qHTS assay for small molecule antagonists of peroxisome proliferator-activated receptor delta signaling (AID 588535; active means well fitted inhibition curve with a large enough effect in the signal ratio, with a control signal flat, not every such curve was filed as active; the % refers to the signal ratio;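 on max response: cells co-treated with a PPAR-delta agonist as stimulator during compound exposure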); conditions: HEK293T PPARd-UAS-bla, beta-lactamase FRET ratio, 18 h; 460 nm channel
# Procedure, shortened: (§2)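 Antagonist-mode qHTS using GeneBLAzer PPAR-delta-UAS-bla HEK293T cells; compound exposure 18 hrs at 37 C over a titration. Ratiometric CCF4 fluorescence at 460/530 nm; concentration-response points fitted to the Hill equation.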
# [16] = molecular target: Peroxisome proliferator-activated receptor delta (Homo sapiens) (UniProt Q03181); experiment: as above
# Procedure, shortened: as §2
# [17] = molecular target: Thyroid hormone receptor beta (Homo sapiens) (UniProt P10828); experiment: qHTS assay for small molecule agonists of thyroid hormone receptor beta signaling (AID 588545)
# Procedure, shortened: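 In this cell-based screen, titrated compounds act on HEK 293 cells held in medium with 2% charcoal/dextran FBS, NEAA and pyruvate for 18 hrs at 37 C. Responses are expressed relative to T3 (10 nM) as 100% and basal DMSO as 0%.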
# Sequence of Thyroid hormone receptor beta (Homo sapiens) (P10828 whole entry, looked up): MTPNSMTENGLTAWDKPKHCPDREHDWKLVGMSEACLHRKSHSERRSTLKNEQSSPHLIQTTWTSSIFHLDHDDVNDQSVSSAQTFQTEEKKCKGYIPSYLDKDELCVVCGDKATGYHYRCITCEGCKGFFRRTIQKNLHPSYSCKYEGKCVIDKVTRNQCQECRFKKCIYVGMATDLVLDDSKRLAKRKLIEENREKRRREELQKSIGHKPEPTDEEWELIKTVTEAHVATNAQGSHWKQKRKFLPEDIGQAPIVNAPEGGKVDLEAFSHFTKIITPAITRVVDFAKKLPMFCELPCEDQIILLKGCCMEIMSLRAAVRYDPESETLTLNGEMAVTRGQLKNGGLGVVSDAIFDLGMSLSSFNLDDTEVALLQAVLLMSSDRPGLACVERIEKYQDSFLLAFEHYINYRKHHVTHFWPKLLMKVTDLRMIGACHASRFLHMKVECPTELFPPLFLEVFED
# Sequence of Voltage-gated inwardly rectifying potassium channel KCNH2 (Homo sapiens) (Q12809 whole entry, looked up): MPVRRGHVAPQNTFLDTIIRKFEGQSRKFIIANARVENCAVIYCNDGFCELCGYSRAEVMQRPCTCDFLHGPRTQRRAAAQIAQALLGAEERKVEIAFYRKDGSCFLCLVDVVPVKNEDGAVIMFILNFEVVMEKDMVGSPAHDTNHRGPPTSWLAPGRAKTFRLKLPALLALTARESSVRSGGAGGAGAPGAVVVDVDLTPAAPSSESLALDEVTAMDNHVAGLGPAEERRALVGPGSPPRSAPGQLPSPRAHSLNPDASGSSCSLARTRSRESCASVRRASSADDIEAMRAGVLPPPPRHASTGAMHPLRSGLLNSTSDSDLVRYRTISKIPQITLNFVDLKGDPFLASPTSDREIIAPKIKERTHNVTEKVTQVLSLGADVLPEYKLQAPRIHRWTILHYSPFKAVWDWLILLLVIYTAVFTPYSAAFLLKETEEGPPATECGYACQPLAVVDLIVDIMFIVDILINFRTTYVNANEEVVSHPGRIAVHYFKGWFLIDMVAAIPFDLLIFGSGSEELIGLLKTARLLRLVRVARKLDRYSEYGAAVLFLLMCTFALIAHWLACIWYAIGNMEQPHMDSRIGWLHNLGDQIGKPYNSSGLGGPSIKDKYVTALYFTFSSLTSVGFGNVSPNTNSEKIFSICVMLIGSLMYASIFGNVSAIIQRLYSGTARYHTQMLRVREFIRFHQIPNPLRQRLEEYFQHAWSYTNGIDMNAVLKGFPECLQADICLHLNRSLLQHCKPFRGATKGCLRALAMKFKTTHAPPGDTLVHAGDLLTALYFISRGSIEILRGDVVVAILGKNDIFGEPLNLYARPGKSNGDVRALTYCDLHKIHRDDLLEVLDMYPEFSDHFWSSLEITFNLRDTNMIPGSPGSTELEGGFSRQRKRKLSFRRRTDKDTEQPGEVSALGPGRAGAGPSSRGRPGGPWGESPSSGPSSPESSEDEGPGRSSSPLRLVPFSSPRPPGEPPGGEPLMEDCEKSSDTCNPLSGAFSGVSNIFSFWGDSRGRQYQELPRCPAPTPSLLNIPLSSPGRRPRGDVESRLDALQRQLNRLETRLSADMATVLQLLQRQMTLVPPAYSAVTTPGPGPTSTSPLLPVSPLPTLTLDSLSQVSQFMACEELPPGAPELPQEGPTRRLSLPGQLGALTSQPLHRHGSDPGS
# Sequence of Peroxisome proliferator-activated receptor gamma (Homo sapiens) (P37231 whole entry, looked up): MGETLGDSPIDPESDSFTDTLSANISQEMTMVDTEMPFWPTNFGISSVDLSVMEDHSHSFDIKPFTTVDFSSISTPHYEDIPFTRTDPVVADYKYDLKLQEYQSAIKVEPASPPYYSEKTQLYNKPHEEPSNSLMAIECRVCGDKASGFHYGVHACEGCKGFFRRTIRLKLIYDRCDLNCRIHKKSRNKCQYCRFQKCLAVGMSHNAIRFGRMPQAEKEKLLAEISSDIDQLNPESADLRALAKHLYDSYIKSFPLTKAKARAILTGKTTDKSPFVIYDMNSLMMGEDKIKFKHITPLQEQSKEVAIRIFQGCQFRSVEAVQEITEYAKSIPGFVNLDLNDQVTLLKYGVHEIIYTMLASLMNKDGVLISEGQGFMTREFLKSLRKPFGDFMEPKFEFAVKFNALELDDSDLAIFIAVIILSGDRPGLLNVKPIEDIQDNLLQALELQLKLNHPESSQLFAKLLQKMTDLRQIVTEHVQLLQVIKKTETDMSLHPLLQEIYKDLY
# Sequence of Peroxisome proliferator-activated receptor delta (Homo sapiens) (Q03181 whole entry, looked up): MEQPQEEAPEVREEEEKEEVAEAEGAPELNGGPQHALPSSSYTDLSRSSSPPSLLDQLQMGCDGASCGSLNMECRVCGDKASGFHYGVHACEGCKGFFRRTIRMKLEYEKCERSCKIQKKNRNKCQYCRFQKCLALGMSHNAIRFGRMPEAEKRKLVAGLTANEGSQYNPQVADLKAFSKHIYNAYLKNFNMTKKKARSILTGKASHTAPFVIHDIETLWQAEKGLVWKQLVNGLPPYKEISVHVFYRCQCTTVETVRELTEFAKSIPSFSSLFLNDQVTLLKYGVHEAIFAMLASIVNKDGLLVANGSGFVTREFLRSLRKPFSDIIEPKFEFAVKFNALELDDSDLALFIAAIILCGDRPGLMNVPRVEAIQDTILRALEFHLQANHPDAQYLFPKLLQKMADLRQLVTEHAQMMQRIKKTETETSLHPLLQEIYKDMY
# Sequence of Vitamin D3 receptor (Homo sapiens) (P11473 whole entry, looked up): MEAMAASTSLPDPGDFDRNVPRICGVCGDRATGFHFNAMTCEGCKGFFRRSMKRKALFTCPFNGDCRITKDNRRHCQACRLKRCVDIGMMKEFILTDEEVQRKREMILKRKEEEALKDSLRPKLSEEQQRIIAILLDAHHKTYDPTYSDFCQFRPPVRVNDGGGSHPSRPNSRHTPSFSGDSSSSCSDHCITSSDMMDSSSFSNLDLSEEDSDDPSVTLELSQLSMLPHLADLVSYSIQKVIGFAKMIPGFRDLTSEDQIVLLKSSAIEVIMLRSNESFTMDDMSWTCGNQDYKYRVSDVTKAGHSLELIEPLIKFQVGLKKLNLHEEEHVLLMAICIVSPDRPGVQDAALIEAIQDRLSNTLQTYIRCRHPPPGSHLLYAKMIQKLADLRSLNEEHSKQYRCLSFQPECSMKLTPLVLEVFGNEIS
# Sequence of Retinoic acid receptor RXR-alpha (Homo sapiens) (P19793 whole entry, looked up): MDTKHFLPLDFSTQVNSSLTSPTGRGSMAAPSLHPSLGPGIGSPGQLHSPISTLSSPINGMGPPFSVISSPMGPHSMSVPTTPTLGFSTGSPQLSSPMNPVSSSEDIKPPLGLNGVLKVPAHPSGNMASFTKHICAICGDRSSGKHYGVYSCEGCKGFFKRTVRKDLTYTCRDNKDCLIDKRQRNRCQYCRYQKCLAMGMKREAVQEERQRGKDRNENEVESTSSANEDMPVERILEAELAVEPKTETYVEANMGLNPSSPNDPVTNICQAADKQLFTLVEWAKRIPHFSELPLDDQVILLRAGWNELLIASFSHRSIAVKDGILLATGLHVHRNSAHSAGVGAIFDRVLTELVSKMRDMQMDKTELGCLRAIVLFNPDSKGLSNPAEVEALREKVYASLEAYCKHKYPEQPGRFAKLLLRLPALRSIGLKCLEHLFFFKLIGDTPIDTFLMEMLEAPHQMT
Structure (SMILES),outcome [1],outcome [2],outcome [3],outcome [4],max response [5],outcome [6],max response [7],max response [8],activity change % (negative = inhibition) [9],Potency [10],Potency [11],activation [12],activation [13],Potency [14],max response [15],Potency [16],outcome [17]
COC(=O)CC#N,inactive,inactive,inactive,inactive,-7.46%,inactive,-3.78%,-0.774% (inactive),2.83% (inactive),inactive,inactive,-2.67% (inactive),-0.54% (inactive),inactive,–,–,–
O=C(O)c1ccccc1Cl,inactive,–,inactive,inactive,0.58%,inactive,6.35%,2.61% (inactive),-4.08% (inactive),inactive,inactive,-4.07% (inactive),-0.473% (inactive),inactive,-1.82%,inactive,inactive
CCN(Cc1ccccc1)c1ccccc1,inactive,inactive,–,–,-15.3%,inactive,-8.88%,–,–,–,–,1.3% (inactive),–,–,–,–,–
CCCCCCCCN,inactive,inactive,inactive,inactive,-7.59%,inactive,2.38%,13.9% (inactive),5.95% (inactive),inactive,inactive,-1.65% (inactive),-1.11% (inactive),inactive,13.3%,–,inactive
CC1CCCO1 (stereo not drawn),inactive,–,inactive,inactive,11.5%,inactive,–,–,1.5% (inactive),inactive,inactive,-2.21% (inactive),-0.396% (inactive),inactive,6.05%,–,–
c1ccc(Nc2ccccc2)cc1,inactive,inactive,–,inactive,-15.4% and 2.86%,inactive,1.16% and -8.24%,-5.42% (inactive) and 3.85% (inactive),–,inactive,inactive,1.33% (inactive) and -1.7% (inactive),0.526% (inactive) and -2.1% (inactive),inactive,-10.2% and 19.6%,inactive,–
O=P(O)(OCc1ccccc1)OCc1ccccc1,inactive,inactive,inactive,inactive,6.08%,inactive,-0.49%,-5.97% (inactive),0.248% (inactive),inactive,inactive,-2.58% (inactive),–,inactive,–,–,inactive
O=C(O)CN(CC(=O)O)CC(=O)O,inactive,inactive,–,–,-7.34% and 8.5%,inactive,-6.97% and -9%,-2.38% (inactive) and 4.38% (inactive),–,inactive,inactive,-2.4% (inactive) and 1.34% (inactive) and -0.523% (inactive),–,–,–,–,–
Nc1cccc(C(F)(F)F)c1,inactive,–,–,–,3.76% and -4.65%,inactive,-1.51% and -8.69%,23% (inactive) and -15.4% (inactive),5.58% (inactive),inactive,inactive,–,–,–,14.1% and 46.7%,inactive,–
CCOc1ccc(NC(C)=O)cc1N,inactive,–,–,inactive,3.78%,inactive,–,–,2.46% (inactive),inactive,inactive,-6.53% (inactive),-1.6% (inactive),inactive,-0.981%,inactive,inactive
N#CCc1ccccc1[N+](=O)[O-],inactive,–,–,inactive,-1.87%,inactive,20.6%,-6.12% (inactive),-13.4% (inactive),inactive,42.2 µM (active),-2.66% (inactive),-0.713% (inactive),inactive,42%,–,inactive
